Data: PubChem BioAssay (NCI)
Compounds without any hit were thinned out: in the full panel of roughly 83,000, 20% have a hit.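 Note: values are percent growth. 100 is the growth of untreated cells, values between 100 and 0 indicate rising inhibition; between -100 and 0 indicates cell death.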 A number with no mark means an inactive call. The source made the active and inactive calls.

system: HCT-15 colon; assay: NCI-60 one-dose screen, 48 h (100 = growth as untreated, 0 = no growth, -100 = all killed); settings: 10 µM unless noted
Experimental: Growth inhibition of the HCT-15 human tumor cell line is measured as a screen for anti-cancer activity. Cells are grown in 96 well plates and exposed to the test compound for 48 hours. Compounds are tested at a single concentration, which is 10^-5 M for most compounds. The reported endpoint is percent growth (GI% or GIPRCNT), where numbers from 0 - 100% represent growth inhibition, and numbers from -100% - 0 represent cell death. For example, a value of 40 represents 60% growth inhibition. A value of 0 means no net growth occurred over the course of the experiment. A value of -40 indicates 40% of cells at the beginning of the experiment died by the end of the experiment. A value of -100 means all cells are dead at the end of the experiment.
NCI-60 Human Tumor Cell Lines Screen was performed using the standard one-dose NCI protocol, which is described in more detail at https://dtp.cancer.gov/discovery_development/nci-60/default.htm.
Compounds with GIPRCNT values below 10 were considered active. Activity score was based on GIPRCNT using the following formula: […]
Score is 0 for GIPRCNT values of 100 or above, 50 for GIPRCNT values of 0, and 100 for GIPRCNT values of -100.

Compound	growth
COc1ccc(/C=N/NC(=O)c2cnn3c2NC(c2ccccc2)C3)cc1OC1CCCC1 (stereo not given)	70%
c1ccc2cc(Cn3c(-c4ccc5ccccc5c4)[n+](Cc4ccc5ccccc5c4)c4ccccc43)ccc2c1	-74.6% (active)
COc1cc(/C=C2\C(=O)Nc3ccccc32)cc(OC)c1O	61.6%
O=C1/C(=C/c2ccc(Cl)cc2)N=C(c2ccccc2)N1CCc1cccs1	10.2%
Cc1ccc(S(=O)(=O)N2CCc3ccc(O)c4c3C2Cc2cc(Cl)ccc2-4)cc1 (stereo not given)	48.4%
CC1(C)N=C(N)N=C(N)N1c1cccc(OCCOc2cccc([N+](=O)[O-])c2)c1	89.5%
Cc1nc2cc(Nc3nc(N4CCOCC4)nc(N4CCN(C)CC4)n3)ccc2n1Cc1ccccc1	96%
CON=C1C[C@]2(C[C@@H]3C[C@@H](C/C=C(\C)C[C@@H](C)/C=C/C=C4\CO[C@@H]5[C@H](O)C(C)=C[C@@H](C(=O)O3)[C@]45O)O2)O[C@H](/C(C)=C/C(C)C)[C@H]1C	48.4%
O=c1[nH]c(=O)n(Cc2ccc(F)cc2)cc1F	99.5% [50 µM]
O=c1[nH]c(-c2ccccn2)nc2sc3c(c12)CCCCCC3	27.9%
Clc1ccc2c(N3CCN(c4ccnc(NC5CCCCC5)n4)CC3)ccnc2c1	2.81% (active)
COc1ccc(Nc2nc(NCCNc3ccnc4cc(Cl)ccc34)nc(N3CCOCC3)n2)cc1	15.1%
COc1cccc(OC)c1OC(=O)c1ccccc1	109%
CC(C)NCC(O)COc1ccc(CCOCC2CC2)cc1 (stereo not given)	107%
O=[N+]([O-])c1ccc(C=C2C(Cl)=C(Cl)C(Cl)=C2Cl)cc1	31.4%
O=C(N/N=C/c1ccc(F)cc1)c1[nH]c2ccc(I)cc2c1-c1ccccc1	18.7%
O=C(c1ccc2ncc(-c3nc(NC4CC4)ncc3F)n2c1)N1CCOCC1	23.8%
Brc1ccc(Br)nn1	-100% (active)
COc1ccc(S(=O)(=O)ON=C2C=C(C)C(=O)C(C)=C2)cc1	85.9%
Nc1nc2c(s1)CCc1c-2c(Br)n(Cc2ccccc2)c1Br	50.8%

Compound	growth
COc1ccc(-c2c3c(N)c4c(nc3nc3c2c(C)nn3-c2ccccc2)CCCC4)cc1	68.2%
COc1ccc(-c2nc3sc(C)cn3c2/C=C/C(=O)c2cc(OC)c(OC)c(OC)c2)cc1	48.1%
CC(C)(C)[Si](C)(C)OC1[C@@H](COC(=O)NC(=O)CCl)O[C@@H](n2cnc3c(N)ncnc32)[C@H]1O[Si](C)(C)C(C)(C)C (stereo not given in full)	11.8%
O=C1C(Br)=C(c2ccccc2)C(=O)C(Br)=C1c1ccccc1	85.7%
Cc1ccc2nc(NC(=O)CSC(=S)N3CCN(Cc4ccccc4)CC3)sc2c1	-37% (active)
O=c1nc(NO)[nH]c(=O)n1Cc1ccc(F)cc1	107%
O=C(COc1ccc(/C=C2\CSc3ccccc3C2=O)cc1)c1ccc(Cl)cc1	108%
Clc1cccc(Cl)c1Nc1ccc2nnc(-c3ccncc3)n2n1	90.9%
CCCCNNC(=O)c1ccc(Br)cc1	78.6%
c1ccc2c(c1)oc1cc3c(cc12)nnc1cccn13	104%
Clc1ccccc1Nc1ccc2nnc(-c3ccncc3)n2n1	91.8%
COc1ccc(-n2ncc3c2ccc2cc(S(=O)(=O)c4ccccc4)c(=O)n(C)c23)cc1	92%
O=C1/C(=C/c2ccc(Oc3ccccc3)cc2)N=C(c2ccccc2)N1CCc1cccs1	92.4%
C=C(C)COC(=O)c1ccccc1C(=O)OCC1(C)CO1 (stereo not given)	107%
O=C1C(Cl)=C(NCCCN2CCOCC2)C(=O)c2ccccc21	79.5%
FC(F)(F)Oc1ccc2c(c1)C[C@H]1C[C@@H](c3ccoc3)N2O1	95.1%
COc1nc2c(cc1S(=O)(=O)c1ccccc1)CCc1c-2cnn1-c1ccccc1	59.8%
Clc1ccc(Nc2ccnc(N3CCN(c4ccnc5cc(Cl)ccc45)CC3)n2)cc1	20.4%
COc1cc(-c2nc3ccccc3o2)cc(CN2CCN(c3ccccc3)CC2)c1O	43.6%
COc1cc2cc(Oc3ccc(NC(=O)Nc4ccc(Cl)c(C(F)(F)F)c4)cc3)c(C)nc2cc1OCCN1CCCCC1	-81.8% (active)
